Results as given in the supplement of paper PMC10849652.
Targets with a hit are over-represented here; the source holds about 8,800 in all. About 0.5% of all pairs of compound and target were hits.

Experiments:
Assay in all cases: log2 fold change, soluble protein after heating vs DMSO (PISA); higher = thermal stabilisation; K562 lysate, 10 uM; active = over 0.2 and 3.5 SD of the protein, either way, in both replicates (recomputed)
[1] = compound: C1=CC=C(C=C1)[C@H](COC2=CC3=C(C=C2)NC(=O)N3)NC(=O)C4=CC=CN(C4=O)CC5=CC(=C(C=C5)F)F
Outline: (§1)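 Thermal stability, expressed as log-two fold change relative to solvent controls, is given from duplicates. Crude K562 extract in PBS pH 7.4 with 1 mM MgCl2, at 1 mg/mL protein, was treated with 10 μM compound for 30 min and heated in aliquots for 3 min across 48°C-58°C. After pooling, adjustment to 0.5% NP-40 at 4°C and centrifugation at 21,000xg for 90 min, supernatant protein was measured by TMTpro 16plex LC-MS/MS with channel sums equalised.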

[2] = compound: CC1=C(SC2=C1C(=N[C@H](C3=NN=C(N32)C)CC(=O)N)C4=CC=C(C=C4)Cl)C
Outline: as §1

[3] = compound: CC1=C2C(=CC=C1)N=C(N(C2=O)C3=CC=CC=C3C)CN4C=NC5=C(N=CN=C54)N
Outline: as §1

[4] = compound: Cc1sc2c(c1C)C(c1ccc(Cl)cc1)=N[C@@H](CC(=O)OC(C)(C)C)c1nnc(C)n1-2
Outline: as §1

[5] = compound: c1ccc([C@@H]2C[C@H]2NC2CCNCC2)cc1
Outline: as §1

Measured: log2 fold change

RNF170 (UniProt Q96K19)
Sequence of UniProt Q96K19 (Q96K19 whole entry, looked up): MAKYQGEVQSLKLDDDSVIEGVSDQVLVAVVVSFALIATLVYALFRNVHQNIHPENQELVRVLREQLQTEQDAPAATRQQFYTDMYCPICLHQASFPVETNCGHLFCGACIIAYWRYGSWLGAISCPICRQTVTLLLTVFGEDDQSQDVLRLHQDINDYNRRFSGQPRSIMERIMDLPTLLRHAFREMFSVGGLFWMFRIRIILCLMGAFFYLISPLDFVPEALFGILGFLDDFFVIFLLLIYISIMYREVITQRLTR
inactive: [1] -0.097 | [2] -0.115 | [3] 0.149 | [4] 0.285 | [5] -0.026

RALGAPA1 isoform 6 (UniProt Q6GYQ0)
Sequence of UniProt Q6GYQ0 (Q6GYQ0 whole entry, looked up): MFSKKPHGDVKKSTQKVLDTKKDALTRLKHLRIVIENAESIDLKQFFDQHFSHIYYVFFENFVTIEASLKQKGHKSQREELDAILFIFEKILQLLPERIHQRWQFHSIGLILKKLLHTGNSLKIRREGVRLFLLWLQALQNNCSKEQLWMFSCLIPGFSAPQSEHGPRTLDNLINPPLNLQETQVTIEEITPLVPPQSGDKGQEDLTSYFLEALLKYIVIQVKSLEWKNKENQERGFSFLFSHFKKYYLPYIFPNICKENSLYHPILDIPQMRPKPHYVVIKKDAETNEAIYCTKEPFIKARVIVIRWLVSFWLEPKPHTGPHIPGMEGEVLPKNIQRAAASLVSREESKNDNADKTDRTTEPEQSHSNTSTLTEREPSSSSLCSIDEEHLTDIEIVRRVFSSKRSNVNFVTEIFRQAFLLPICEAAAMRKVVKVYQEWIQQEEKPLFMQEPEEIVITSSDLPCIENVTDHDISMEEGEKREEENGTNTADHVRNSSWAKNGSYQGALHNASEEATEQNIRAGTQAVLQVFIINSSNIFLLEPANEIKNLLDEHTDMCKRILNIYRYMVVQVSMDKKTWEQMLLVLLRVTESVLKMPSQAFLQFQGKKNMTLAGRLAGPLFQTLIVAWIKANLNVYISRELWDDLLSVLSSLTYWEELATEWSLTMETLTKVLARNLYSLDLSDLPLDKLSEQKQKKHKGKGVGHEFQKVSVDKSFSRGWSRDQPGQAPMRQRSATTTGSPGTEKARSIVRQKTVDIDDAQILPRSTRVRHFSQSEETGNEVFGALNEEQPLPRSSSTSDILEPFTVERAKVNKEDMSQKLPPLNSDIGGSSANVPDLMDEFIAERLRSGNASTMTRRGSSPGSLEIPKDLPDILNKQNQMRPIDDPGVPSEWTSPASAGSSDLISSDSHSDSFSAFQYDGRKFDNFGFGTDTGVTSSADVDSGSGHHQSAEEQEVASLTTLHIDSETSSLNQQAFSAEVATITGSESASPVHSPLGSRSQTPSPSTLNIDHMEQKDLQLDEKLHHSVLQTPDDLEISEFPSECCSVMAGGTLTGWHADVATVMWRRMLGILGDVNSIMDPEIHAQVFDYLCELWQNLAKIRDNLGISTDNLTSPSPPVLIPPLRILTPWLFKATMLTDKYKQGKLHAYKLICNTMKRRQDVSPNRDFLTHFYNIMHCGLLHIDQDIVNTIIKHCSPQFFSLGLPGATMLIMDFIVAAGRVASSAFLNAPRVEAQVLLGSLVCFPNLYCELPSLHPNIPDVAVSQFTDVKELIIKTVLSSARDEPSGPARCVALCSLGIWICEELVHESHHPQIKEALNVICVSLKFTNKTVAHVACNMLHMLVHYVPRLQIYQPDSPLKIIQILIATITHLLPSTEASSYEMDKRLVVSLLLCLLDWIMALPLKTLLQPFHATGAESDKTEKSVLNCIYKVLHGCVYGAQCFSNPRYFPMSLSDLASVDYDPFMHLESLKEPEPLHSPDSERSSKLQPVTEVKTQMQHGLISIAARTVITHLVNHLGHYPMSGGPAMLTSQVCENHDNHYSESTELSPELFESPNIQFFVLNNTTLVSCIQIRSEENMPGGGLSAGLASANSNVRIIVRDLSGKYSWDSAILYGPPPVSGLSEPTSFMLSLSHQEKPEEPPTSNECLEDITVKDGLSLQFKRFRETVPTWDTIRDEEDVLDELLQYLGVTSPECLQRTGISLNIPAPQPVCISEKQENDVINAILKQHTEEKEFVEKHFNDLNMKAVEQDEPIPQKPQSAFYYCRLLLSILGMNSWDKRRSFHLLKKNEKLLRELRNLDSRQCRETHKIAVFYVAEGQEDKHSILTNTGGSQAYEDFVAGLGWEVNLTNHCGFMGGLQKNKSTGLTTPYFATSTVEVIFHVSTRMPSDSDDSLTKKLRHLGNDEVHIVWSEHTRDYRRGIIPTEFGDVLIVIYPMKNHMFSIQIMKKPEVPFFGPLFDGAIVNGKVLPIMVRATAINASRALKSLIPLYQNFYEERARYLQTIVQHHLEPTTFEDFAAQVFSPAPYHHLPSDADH
inactive: [1] -0.041 | [2] -0.072 | [3] 0.006 | [4] -0.063 | [5] -0.178

RETSAT (UniProt Q6NUM9)
Sequence of UniProt Q6NUM9 (Q6NUM9 whole entry, looked up): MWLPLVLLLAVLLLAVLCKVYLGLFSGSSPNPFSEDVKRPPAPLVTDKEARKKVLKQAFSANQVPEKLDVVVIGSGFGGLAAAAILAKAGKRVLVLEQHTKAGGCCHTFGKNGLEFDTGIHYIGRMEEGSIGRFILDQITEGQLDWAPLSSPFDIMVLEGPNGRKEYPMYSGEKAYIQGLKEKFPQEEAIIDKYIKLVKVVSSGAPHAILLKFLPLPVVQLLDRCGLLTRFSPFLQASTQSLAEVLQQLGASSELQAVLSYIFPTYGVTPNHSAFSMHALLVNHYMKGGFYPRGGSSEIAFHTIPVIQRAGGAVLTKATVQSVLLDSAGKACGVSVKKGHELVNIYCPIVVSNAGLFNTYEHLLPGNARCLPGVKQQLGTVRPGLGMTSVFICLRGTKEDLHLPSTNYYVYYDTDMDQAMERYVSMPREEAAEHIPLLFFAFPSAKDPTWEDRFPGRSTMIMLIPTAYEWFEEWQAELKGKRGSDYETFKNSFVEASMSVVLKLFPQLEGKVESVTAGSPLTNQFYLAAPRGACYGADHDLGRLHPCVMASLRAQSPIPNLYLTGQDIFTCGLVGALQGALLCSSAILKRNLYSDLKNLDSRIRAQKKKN
inactive: [1] 0.103 | [2] -0.037 | [3] 0.148 | [4] -0.145 | [5] -0.015

RPS6KA3 (UniProt P51812)
Sequence of UniProt P51812 (P51812 whole entry, looked up): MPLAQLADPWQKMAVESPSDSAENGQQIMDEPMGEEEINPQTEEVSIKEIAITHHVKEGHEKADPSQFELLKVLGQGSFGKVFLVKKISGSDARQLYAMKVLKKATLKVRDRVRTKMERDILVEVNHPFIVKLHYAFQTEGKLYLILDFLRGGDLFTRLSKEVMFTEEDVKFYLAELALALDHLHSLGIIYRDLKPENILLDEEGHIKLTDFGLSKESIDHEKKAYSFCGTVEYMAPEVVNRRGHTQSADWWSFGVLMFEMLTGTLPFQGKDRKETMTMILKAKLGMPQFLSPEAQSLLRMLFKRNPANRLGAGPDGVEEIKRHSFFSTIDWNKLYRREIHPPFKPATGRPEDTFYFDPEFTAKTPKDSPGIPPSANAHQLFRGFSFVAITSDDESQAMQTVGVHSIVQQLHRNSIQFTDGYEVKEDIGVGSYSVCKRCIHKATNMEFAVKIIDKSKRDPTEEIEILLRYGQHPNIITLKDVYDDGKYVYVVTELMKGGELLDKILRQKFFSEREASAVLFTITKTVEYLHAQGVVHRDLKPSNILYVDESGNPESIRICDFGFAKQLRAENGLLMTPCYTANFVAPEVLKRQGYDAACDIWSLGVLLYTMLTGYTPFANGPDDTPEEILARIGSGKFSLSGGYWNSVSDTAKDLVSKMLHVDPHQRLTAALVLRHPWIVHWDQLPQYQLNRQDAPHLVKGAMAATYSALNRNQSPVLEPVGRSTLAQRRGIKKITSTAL
inactive: [1] -0.049 | [2] -0.031 | [3] -0.008 | [4] 0.009 | [5] -0.061

RMC1 (UniProt Q96DM3)
Sequence of UniProt Q96DM3 (Q96DM3 whole entry, looked up): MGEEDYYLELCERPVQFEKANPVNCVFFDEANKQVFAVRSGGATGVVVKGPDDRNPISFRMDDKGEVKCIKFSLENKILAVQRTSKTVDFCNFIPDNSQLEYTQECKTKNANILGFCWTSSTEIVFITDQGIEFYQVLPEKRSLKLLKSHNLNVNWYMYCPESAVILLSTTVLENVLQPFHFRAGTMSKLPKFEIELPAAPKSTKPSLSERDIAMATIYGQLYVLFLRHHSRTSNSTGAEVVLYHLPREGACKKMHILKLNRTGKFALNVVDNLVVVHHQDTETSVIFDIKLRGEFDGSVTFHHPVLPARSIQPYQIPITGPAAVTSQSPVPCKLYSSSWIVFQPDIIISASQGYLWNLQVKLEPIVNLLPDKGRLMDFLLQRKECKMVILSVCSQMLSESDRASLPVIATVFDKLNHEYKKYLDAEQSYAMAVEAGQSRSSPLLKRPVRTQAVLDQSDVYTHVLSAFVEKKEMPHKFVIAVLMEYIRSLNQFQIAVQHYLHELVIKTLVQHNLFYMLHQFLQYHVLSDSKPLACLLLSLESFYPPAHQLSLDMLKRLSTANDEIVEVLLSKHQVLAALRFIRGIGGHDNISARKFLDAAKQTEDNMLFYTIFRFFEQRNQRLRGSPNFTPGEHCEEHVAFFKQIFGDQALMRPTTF
inactive: [1] -0.013 | [2] 0.018 | [3] -0.052 | [4] 0.05 | [5] 0.007

RIC1 (UniProt Q4ADV7)
inactive: [1] -0.086 | [2] 0.186 | [3] 0 | [4] 0.081 | [5] 0.138

RINT1 (UniProt Q6NUQ1)
inactive: [1] -0.021 | [2] -0.008 | [3] 0.019 | [4] -0.008 | [5] 0.026

RASA2 (UniProt Q15283)
inactive: [1] -0.07 | [2] 0.045 | [3] 0.058 | [4] 0.025 | [5] 0.037

SEC13 isoform 3 (UniProt P55735)
Sequence of UniProt P55735 (P55735 whole entry, looked up): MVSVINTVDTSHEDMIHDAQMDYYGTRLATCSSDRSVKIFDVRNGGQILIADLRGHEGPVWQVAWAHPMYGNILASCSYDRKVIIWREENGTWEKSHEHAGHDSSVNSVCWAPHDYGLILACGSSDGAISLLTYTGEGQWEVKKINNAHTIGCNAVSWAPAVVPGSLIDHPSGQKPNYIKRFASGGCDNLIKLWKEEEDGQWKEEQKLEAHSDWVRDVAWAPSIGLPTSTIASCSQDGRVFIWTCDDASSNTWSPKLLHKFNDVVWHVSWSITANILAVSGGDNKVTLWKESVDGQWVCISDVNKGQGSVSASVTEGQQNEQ
inactive: [1] 0.022 | [2] -0.013 | [3] -0.001 | [4] -0.029 | [5] 0.191
